PKM2 activator: activators of human pyruvate kinase M2; P14618; purified PKM2, Kinase-Glo ATP luminescence, activation; response scale: 0% is enzyme alone, no compound; Potency, µM (highest dose often 57.5 µM), most hits filed as activators; 0.34% of 260,000 active; note: nearly all actives have a fitted effect of over 55% in size
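ATP formation by purified human PK-M2, quantified via coupled luciferase luminescence after 1 h at room temperature with 0.1 mM ADP and 0.5 mM PEP final.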
Six1-Eya2 blk: inhibitors of human Six1/Eya2 interaction. Q15475+O00167. AlphaScreen GST-Six1/His-Eya2 binding, biochemical; stronger effect = lower value. activity change, % (concentration not given with the values). 0.56% of 360,000 active. AID 651725; in the data active = activity change below about -65%; inconclusive = mostly about -30% to -63%
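AlphaScreen with GST-Six1 and His-Eya2 (5X mix: 250 nM and 500 nM), glutathione donor and nickel acceptor beads; buffer 50 mM Tris pH 8.0, 300 mM NaCl, 1 mM TCEP; 1 h at 37 C in the dark.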
CtBP-E1A inh: inhibitors of CtBP/E1A interaction; AlphaScreen GST-E1A/His-CtBP binding, 1536-well; stronger effect = lower value; activity change, % (concentration not given with the values); 0.49% of 340,000 active; in the data active = activity change below about -65%; inconclusive = mostly about -30% to -63%
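AlphaScreen with 125 nM GST-E1A and 125 nM His-CtBP (5X stocks) in Tris pH 8.0, 300 mM NaCl, BSA, Tween 20, TCEP. Compounds preincubated 2 h at 37 deg C, then glutathione donor/nickel acceptor beads added for 1 h at 37 deg C in dark.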
RORg inh: inhibitors of mouse ROR gamma transcriptional activity. P51450. Drosophila S2 Gal4-RORgamma UAS-luciferase reporter, 20 h. Potency, µM (series often up to 53.6 µM), most hits filed as inhibitors. 5.4% of 310,000 active. AID 2551; note: nearly all actives have a fitted effect of over 60% in size
Target sequence (P51450 whole entry, looked up, the tested form may be a part): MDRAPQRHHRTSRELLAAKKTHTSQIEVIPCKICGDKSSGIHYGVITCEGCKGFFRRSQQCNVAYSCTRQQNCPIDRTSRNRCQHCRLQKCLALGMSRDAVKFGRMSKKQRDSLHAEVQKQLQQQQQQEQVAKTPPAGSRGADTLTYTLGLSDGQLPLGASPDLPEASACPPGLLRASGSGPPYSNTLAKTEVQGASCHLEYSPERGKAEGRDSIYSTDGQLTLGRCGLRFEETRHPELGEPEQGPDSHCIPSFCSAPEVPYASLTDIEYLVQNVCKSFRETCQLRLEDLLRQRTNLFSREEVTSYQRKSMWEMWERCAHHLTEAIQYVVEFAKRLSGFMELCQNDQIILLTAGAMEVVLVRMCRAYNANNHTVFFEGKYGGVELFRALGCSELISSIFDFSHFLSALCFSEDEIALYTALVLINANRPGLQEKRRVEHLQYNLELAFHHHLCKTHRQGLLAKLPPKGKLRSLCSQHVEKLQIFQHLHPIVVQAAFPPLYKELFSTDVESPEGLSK
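Luciferase reporter read in Schneider cells carrying Gal4-RORγ (mouse) and UAS-Photinus luciferase; cells given compound 1 h before 700 uM copper sulfate induction, then incubated 20 h at ambient temperature.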
VP16 counter: inhibits Gal4-VP16 luciferase reporter, ROR gamma counter-screen; Drosophila S2 Gal4-VP16 UAS-luciferase, luminescence, 20 h; Potency, µM (top dose mostly 53.6 µM), actives largely listed as inhibitors; 3.5% of 310,000 active; AID 2546;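 note: Gal4-VP16 expression switched on by copper sulfate through the metallothionein promoter; nearly all actives have a fitted effect of over 50% in size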
Each line names hits and unclear results; the compound was inactive in the other large screens. This is a sample that favours compounds with a hit; in the whole collection about 5.6% have one here. Unless noted, calls come from the whole dose curve; as a rule, active = well fitted curve in the direction sought with a large enough effect; inconclusive = small, poorly fitted or top-dose-only effect, or another doubt; inactive = no such curve, though single readings can be large; an effect the other way counts as inactive or inconclusive.

CC(C)(C)NC(=O)CCN(/N=C/c1ccncc1)C1=NS(=O)(=O)c2ccccc21	Six1-Eya2 blk -68, CtBP-E1A inh -82 (no result: PKM2 activator)
CC(C)N(C(=S)NCc1ccccc1)C(C)C	RORg inh 7.08µM, VP16 counter 11.2µM (no result: CtBP-E1A inh)
COc1ccc(N2CCN(C3CCCN(C(=O)C4=C(C)OCCO4)C3)CC2)cc1 (stereo unspecified)	none (no result: PKM2 activator)
Cc1ccc(NC(=S)NCC23C=CC(O2)C2C(=O)N(c4ccc(C)cc4)C(=O)C23)cc1 (stereo unspecified)	PKM2 activator inconclusive, RORg inh inconclusive, VP16 counter 14µM
Cc1nc2ccccc2nc1N1CCCC1	none
S=c1[nH]nc(CCCc2n[nH]c(=S)o2)o1	none
COc1cccc(NC(=S)N(CCCN2CCOCC2)C(C)c2cc3ccccc3o2)c1 (stereo unspecified)	RORg inh 11µM, VP16 counter inconclusive (no result: CtBP-E1A inh)
S=c1[nH]nc(-c2cc(-c3ccccc3)n[nH]2)n1/N=C/c1ccccc1	none
COc1ccc(S(=O)(=O)N(C)C[C@H]2Oc3c(NC(=O)CCC(F)(F)F)cccc3C(=O)N([C@H](C)CO)C[C@@H]2C)cc1	none (no result: PKM2 activator, RORg inh, VP16 counter)
COc1ccc(OC)c(NC(=O)c2cc(-c3cc(C)ccc3O)n[nH]2)c1	VP16 counter inconclusive (no result: PKM2 activator)
COc1cccc(-c2nnc(NC(=O)C3CCCCC3)o2)c1	RORg inh 3.5µM, VP16 counter 11µM
COC(=O)N/N=C/c1ccccc1OCCOc1ccc(OC)cc1	none
O=C(OC(c1ccc(NS(=O)(=O)c2ccccc2)cc1)(C(F)(F)F)C(F)(F)F)c1ccccc1	RORg inh 14µM, VP16 counter inconclusive
Cc1cc(C(=O)N2CCC(Cc3ccccc3)CC2)c(C)o1	none
Cc1ccc(/C=N/Nc2nc(C)cc(C)n2)cc1	RORg inh 10µM
N/C(=N\NC(=O)c1ccccc1Cl)c1cc2ccccc2oc1=O	RORg inh 14µM, VP16 counter inconclusive
CCn1c(COc2ccccc2C)nnc1SCC(=O)CC(=O)Nc1ccccc1OC	RORg inh 10µM, VP16 counter 13µM
COc1cc(NC(=S)N2CCC(C(O)(c3ccccc3)c3ccccc3)CC2)cc(OC)c1	RORg inh 14.1µM, VP16 counter inconclusive (no result: CtBP-E1A inh)
O=C(CSc1nnc2c(n1)[nH]c1ccccc12)Nc1cccc(S(=O)(=O)N2CCOCC2)c1	VP16 counter inconclusive
O=C(COc1ccccc1)OCC(=O)c1ccc(O)cc1O	none (no result: PKM2 activator, RORg inh, VP16 counter)
CCOC(=O)C1=C(COC(=O)C(C)(C)Oc2ccc(Cl)cc2)NC(=O)NC1C (stereo unspecified)	none (no result: PKM2 activator, RORg inh, VP16 counter)
C(=N\Nc1nc2ccccc2[nH]1)/c1ccc2c(c1)OCO2	RORg inh 13µM, VP16 counter inconclusive
Cc1ccc(C(=O)NC(=S)Nc2cccc3nsnc23)cc1	none
C#CCn1c(=O)c2c(nc(/C=C/c3cccc(OC)c3)n2C)n(CCCOP(=O)(O)O)c1=O	none (no result: PKM2 activator, Six1-Eya2 blk, CtBP-E1A inh)
CC(C)(C)C(=O)N1CCN(c2ccc(NC(=O)c3ccc([N+](=O)[O-])o3)cc2)CC1	RORg inh inconclusive, VP16 counter 14.1µM
O=S(=O)(c1ccc(Cl)cc1)N1CCN(c2ncnc3sccc23)CC1	none (no result: PKM2 activator, RORg inh, VP16 counter)
O=C(Oc1ccc(Cl)c2cccnc12)C12CC3CC(CC(C3)C1)C2	Six1-Eya2 blk inconclusive, RORg inh 2.24µM, VP16 counter 3.16µM
O=C(Nc1nccs1)c1sc2ccccc2c1Cl	RORg inh 2.2µM, VP16 counter 5µM
O=C(CNC(=O)C1CCCCC1)NCc1ccco1	none
CC(=O)Nc1ccc(C(=O)N/N=C/c2ccccc2OCc2ccccc2)cc1	none
COc1ccccc1CNc1nc(=S)[nH]c2cc(OC)c(OC)cc12	Six1-Eya2 blk -80.7, CtBP-E1A inh -85.3, VP16 counter inconclusive (no result: PKM2 activator)
Cc1occc1C(=O)NNC(=O)c1ccccc1C(=O)O	RORg inh inconclusive
CC(=O)CSc1nnc(-c2ccc3c(c2)OCO3)o1	RORg inh 13µM, VP16 counter 16µM
O=C(Nc1c(C(=O)O)[nH]c2ccc(F)cc12)c1cccc(C(F)(F)F)c1	none
CC(C)C(=O)NC(c1ccc([N+](=O)[O-])cc1)c1c(O)ccc2ccccc12 (stereo unspecified)	RORg inh inconclusive, VP16 counter 13µM
Cc1cc(-c2ccccc2)nc(N/N=C/c2ccc(N(C)C)cc2)n1	none (no result: PKM2 activator, CtBP-E1A inh, RORg inh, VP16 counter)
CC(C)C(=O)NC(c1cccc([N+](=O)[O-])c1)c1c(O)ccc2ccccc12 (stereo unspecified)	none
Cc1ccc(S(=O)(=O)N2CCN(C(=O)CC(C)n3cncn3)CC2)cc1C (stereo unspecified)	none
C=CCc1c(C)[nH]c2c(OC)cccc2c1=S	RORg inh 11.2µM, VP16 counter inconclusive
Clc1ccc(N=c2ssnc2Cl)cc1	RORg inh inconclusive, VP16 counter 11µM
Cc1ccc(S(=O)(=O)NCC23C=CC(O2)C2C(=O)N(c4ccccc4)C(=O)C23)cc1 (stereo unspecified)	RORg inh 8.9µM, VP16 counter inconclusive
CCc1cccc(C)c1NC(=S)NCc1ccc2[nH]c(C)cc2c1	RORg inh 4µM, VP16 counter 10µM
Cc1ccc(C(C)NC(=S)NCc2ccc(F)cc2)c(C)c1 (stereo unspecified)	RORg inh 2.5µM, VP16 counter 4.5µM
O=c1c2sccc2[nH]c(=S)n1Cc1ccccc1	RORg inh 1.78µM, VP16 counter 2.82µM
COc1ccc(/C=C2\SC(=NCc3ccccc3)NC2=O)cc1	none
CCCn1c(NC(=O)c2ccc(Cl)c(S(=O)(=O)N3CCCC3)c2)nc2ccccc21	RORg inh 1.6µM, VP16 counter 3.5µM
COc1ccc(CCNC(=O)c2ccc(CNc3nc(=S)[nH]c4ccccc34)cc2)cc1OC	none
[O-]/C(=C(\C(=S)Nc1ccc(Cl)cc1)[n+]1ccccc1)c1ccc(OC(F)F)cc1	RORg inh 5µM
CC(C)(C)C1CCC(=NNC(=O)C(=O)NCc2cccnc2)CC1 (stereo unspecified)	none
CCN(C(=S)Nc1ccc(Oc2ccccc2)cc1)c1ccccc1	RORg inh 13µM, VP16 counter 18µM
CCCCCCCCCCCCC/C=C/[C@@H](O)[C@H](CO)N(C)C	none (no result: PKM2 activator, Six1-Eya2 blk, CtBP-E1A inh)
COc1ccc(/C=C/C(=O)NC(=S)Nc2ccccc2C(=O)NC2CCCCC2)cc1	RORg inh 14µM
CCc1nc2c(OCc3ccccc3)cccn2c1N(Cc1ccccc1)C(C)=O	none (no result: PKM2 activator, RORg inh, VP16 counter)
O=C(c1ccc2c(=O)n(Cc3ccccc3Cl)c(=S)[nH]c2c1)N1CCCC1	RORg inh 11.2µM, VP16 counter inconclusive (no result: PKM2 activator)
Cc1ccc(Cl)cc1NC(=S)N/N=C/c1cccc2ccccc12	RORg inh 0.794µM, VP16 counter 2.51µM
Cc1cccc(/C=N/n2c(-c3ccncc3)n[nH]c2=S)c1	RORg inh 11.2µM, VP16 counter inconclusive
CCn1c(CNC(=O)COc2ccc(C(C)C)cc2)nnc1SCC(=O)Nc1ccccc1C(C)C	VP16 counter 20µM
CCNC(=S)N1CCC(Cc2ccccc2)CC1	none
Cc1cc(-c2ccccc2)nc(N/N=C/c2ccco2)n1	RORg inh 8.9µM, VP16 counter inconclusive
Cc1c(Cl)cccc1NC(=S)Nc1ccccn1	RORg inh 1µM, VP16 counter inconclusive

Screening results deposited in PubChem BioAssay by National Center for Advancing Translational Sciences (NCATS).
